This is part of a sample that, as a whole, favours compounds with a hit. Of some 83,000 tested, about 20% had one in any assay.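 Note: values are percent growth. 100 is the growth of untreated cells, values between 100 and 0 indicate rising inhibition; between -100 and 0 indicates cell death.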 Values without a mark were called inactive. The source made the active and inactive calls.
These molecules were tested on SR leukemia (assay: NCI-60 one-dose screen, 48 h (100 = growth as untreated, 0 = no growth, -100 = all killed)). Conditions: 10 µM.
Method: Growth inhibition of the SR human tumor cell line is measured as a screen for anti-cancer activity. Cells are grown in 96 well plates and exposed to the test compound for 48 hours. Compounds are tested at a single concentration, which is 10^-5 M for most compounds. The reported endpoint is percent growth (GI% or GIPRCNT), where numbers from 0 - 100% represent growth inhibition, and numbers from -100% - 0 represent cell death. For example, a value of 40 represents 60% growth inhibition. A value of 0 means no net growth occurred over the course of the experiment. A value of -40 indicates 40% of cells at the beginning of the experiment died by the end of the experiment. A value of -100 means all cells are dead at the end of the experiment.
NCI-60 Human Tumor Cell Lines Screen was performed using the standard one-dose NCI protocol, which is described in more detail at https://dtp.cancer.gov/discovery_development/nci-60/default.htm.
Compounds with GIPRCNT values below 10 were considered active. Activity score was based on GIPRCNT using the following formula: […]
Score is 0 for GIPRCNT values of 100 or above, 50 for GIPRCNT values of 0, and 100 for GIPRCNT values of -100.
Molecule `CCCCSc1nc(Nc2ccc(/C(C)=N/NC(N)=S)cc2)c(C#N)c(-c2ccc(F)cc2)n1` has a growth of 52.4%.
`CC1(c2ccccc2)NC(=O)N(CC(=O)Nc2ccc(C(=O)/C=C/c3ccc(Cl)cc3)cc2)C1=O` (stereo not given) was tested, and the growth was -13.3% (active).
Molecule `CCOc1ccc(/C=N/NC(=O)Cn2nc(Cc3ccccc3)c3onc(C)c3c2=O)cc1` has a growth of 78.1%.
For `COc1cc(/C=C/C(=O)c2ccc(S(=O)(=O)NCCNc3nc(Nc4ccc(F)cc4)nc(N(C)C)n3)cc2)cc(OC)c1OC`, the growth was 3.14% (active).
For `[2H]C([2H])([2H])Oc1ccc2ncc(C#Cc3cncc(C(=O)Nc4ccc(CN5CCN(C)CC5)c(C(F)(F)F)c4)c3)n2n1`, the growth was -9.99% (active).
For `CCOC(=O)C(Cc1ccccc1)N1C(=O)/C(=C/N2N=C(c3ccc(OC)cc3)CC2c2ccc3ccccc3c2)SC1=S` (stereo not given), the growth was 6.53% (active).
Molecule `COc1ccc(OC)c(/C=N/NC(=O)c2ccc3nc(-c4ccc(Cl)cc4)[nH]c3c2)c1` has a growth of 68.6%.
For `CCCCOc1ccc(Nc2nc3ccccc3nc2Nc2ccc(OCCCC)cc2)cc1`, the growth was 80.1%.
With `O=c1cc(-c2ccccc2)oc2cc(OCCCCNCc3ccccc3)cc(O)c12` the growth was -29.7% (active).
With `COc1ccc(CN2[C@H](C(=O)NCCCCCCC(=O)NO)Cc3c([nH]c4ccccc34)[C@H]2C2CC2)cc1` the growth was 16%.
In the case of `CC(C)(C)c1ccc(NCc2cn(-c3ccc(C(=O)O)cc3)nc2-c2ccc(C#N)cc2)cc1`, the growth is reported as 5.39% (active).
For `Cc1noc2c(Cc3ccccc3)nn(CC(=O)N/N=C/c3ccc(Cl)cc3)c(=O)c12`, the growth was 104%.
`COc1nccnc1NS(=O)(=O)c1ccc(NC2=C(Cl)C(=O)c3nc(C)ccc3C2=O)cc1` gave a growth of 115%.
`CCOc1ccc(Nc2nc3ccccc3nc2Nc2ccc(OCC)cc2)cc1` showed a growth of 42.2%.
Molecule `Cc1ccc(/C(N)=N/c2sc(-c3ccccc3)nc2-c2ccccc2)cc1` has a growth of 63.1%.
Molecule `COc1cccc(-c2ccnc(/N=C(\N)Nc3ccc(S(=O)(=O)Nc4nc(C)cc(C)n4)cc3)n2)c1` has a growth of 100%.
Molecule `Nc1nc(Nc2ccc(Cl)cc2)nn1Cc1cccc(Br)c1` has a growth of 30.6%.
With `CCOC(=O)c1c(CSc2ccccc2)n(C)c2cc(CN(C)C)c(O)c(CN(C)C)c12` the growth was 21.4%.
Molecule `Nc1nnc(-c2c[nH]c3ccc(F)cc23)c(-c2c[nH]c3ncccc23)n1` has a growth of 20.6%.
For `COc1cc2c3c(n(CCCNC(C)C)c(=O)c2cc1OC)-c1nc2c(cc1C3=O)OCO2`, the growth was 2.57% (active).
In the case of `O=C(CSc1nnc(-c2c[nH]c3ccccc23)n1-c1ccccc1)Nc1ccc(C(=O)/C=C/c2ccc(Br)cc2)cc1`, the growth is reported as 72.3%.
In the case of `Cc1cc(C)nc(NS(=O)(=O)c2ccc(N/C(N)=N/c3nccc(-c4cccs4)n3)cc2)n1`, the growth is reported as 92.3%.
`C=C[C@@]12CN3CC[C@]1(O)[C@@](C(=O)OC)(CO2)c1[nH]c2ccccc2c1C3` was tested, and the growth was 75.5%.
Molecule `COc1cccc(COc2ccc(/C=C3\Oc4cc(O)ccc4C3=O)cc2)c1` has a growth of 21.4%.
`COc1ccc(C(=O)Nc2sc3c(c2C#N)CCC(=O)C3)cc1C(F)(F)F` was tested, and the growth was 0.622% (active).
`CN(C)c1ccc(/C=C/C(=O)c2ccc(NC(=O)CN3C(=O)NC(C)(c4ccccc4)C3=O)cc2)cc1` (stereo not given) gave a growth of 42.7%.
`COc1ccc2[nH]c(=O)c(CSc3cccc(N)c3)cc2c1` showed a growth of 39.1%.
For `Cn1c(O)c(N=Nc2nc(-c3cc4ccccc4oc3=O)cs2)c2cc(Br)ccc21`, the growth was 71.7%.
For `CN1C(=O)N(C)C2SC(N/N=C/c3ccccc3)=NC21` (stereo not given), the growth was 13.6%.
For `CC(=O)Oc1ccccc1C(=O)Oc1ccc(C(=O)/C=C/c2ccncc2)cc1`, the growth was 7.37% (active).
In the case of `O=C(CSc1nnc(-c2c[nH]c3ccccc23)n1-c1ccccc1)Nc1ccc(C(=O)/C=C/c2ccc(Cl)cc2)cc1`, the growth is reported as 70.8%.
For `Nc1nc(Nc2ccc(Cl)cc2)n(Cc2cccc(Br)c2)n1`, the growth was 10.4%.
For `COc1cc(C2CC(c3ccccc3)=Nc3c(N)nc(N)nc3N2)ccc1Oc1nc(Nc2ccc(F)cc2)nc(N(C)C)n1` (stereo not given), the growth was 2.83% (active).
For `COc1cnc2c(c1)C(=O)c1c-2n(CCCNCCO)c(=O)c2cc(OC)c(OC)cc12`, the growth was 5.85% (active).
In the case of `COc1cc2c(cc1OC)/C(=C\c1sc(Nc3ccc(O)cc3)nc1O)C(C(=O)O)=N2`, the growth is reported as 17%.
`O=c1c2ccccc2nc(COc2ccccc2)n1/N=C/c1ccc(F)cc1` showed a growth of 78.2%.
`O=C(NO)c1ccc(Cn2ccc3c(NCc4ccccc4)ncnc32)cc1` was tested, and the growth was 12.7%.
With `COc1cc(/C=C/C(=O)c2cc(OC)c(OC)c(OC)c2)ccc1Oc1nc(Nc2ccc(F)cc2)nc(N(C)C)n1` the growth was -5.9% (active).
With `COc1cc(OC(F)(F)F)ccc1C(=O)Nc1sc2c(c1C#N)CCC(=O)C2` the growth was 15.1%.
With `O=C(CNc1nc(-c2ccccc2)cs1)Nc1ccccc1` the growth was 4.25% (active).

— PubChem BioAssay (NCI)
